Results: the supplement of paper PMC10338343
± gives the standard deviation.

These sequences were tested on MILI (PIWIL2) piRISC loaded with piRNA #1 (26 nt) (assay: pre-steady-state target cleavage rate (min^-1); guide: piRNA #1 5'p-UGAGGUAGUAGGUUGUAUAGUAUCCA; MIWI and MILI are mouse PIWI proteins and EfPiwi is from a freshwater sponge; tags in brackets are library labels; higher = faster piRNA-guided slicing of the target). Details: auxiliary factor: 500 nM mouse GTSF1.
Summary of the method: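 Cleave-'n-Seq measured uncleaved targets by sequencing after a transcribed, DNA-blocked target RNA library […] was mixed with 1 nM active affinity-purified piRISC holding one synthetic guide, with or without 500 nM GTSF1 partner protein, at 33 °C in HEPES–potassium acetate buffer for 0–8 or 0–960 min. Counts were normalised to depth and to weakly complementary targets, three trials were pooled, and k3 was capped at 0.0001 min^-1. A burst-and-steady-state fit gave the pre-steady-state cleavage rate.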
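Note: 1 nM active piRISC with 0.1 nM target library at 33 °C single turnover.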

Sequence	pre-steady-state target cleavage rate
GGAGACCUUUCUAUACAACCUACUAGCUCA	0.0622 ± 0.013
GGAGACCAUACUAUACUUGGAUGAUGGAGA [g15:g23:cont:t1A]	< 0.0001
GGAGACCUAUGAUUACAACCUACUACGCUCA	0.0104 ± 0.0039
GGAGACCUAACUAUACAACCUACUACGCUCA	0.212 ± 0.042
GGAGACCUAACUUUAGAACCUACUACCUCA	0.129 ± 0.023
GGAGAGGAUUCUAUACAACCUACUACCACA	0.113 ± 0.011
GGAGUGGAUUCUAUACAACCAACUACCUCA	0.00438 ± 0.0023
GGAGACCUAUGAAUACAACCUCCUACCUCA	0.00498 ± 0.0023
GGAGACCUAUGUAUACAACCUACUACGAGA	0.013 ± 0.0047
GGAGAGGAUACAAUAGAACCUACUACCUCA	0.148 ± 0.012
GGAGACCUUACUAUACAAGGUACUACCUCA	0.0785 ± 0.0094
GGAGACCAUACUAUACAACCUUCAACCUCA	0.0066 ± 0.0029
GGAGACCUAUCUAAACAACCUACAACCUCA	0.0563 ± 0.0063
GGAGACCUAUCUAUACAACCGUACUACCUCA	0.00775 ± 0.0032
GGAGACCUUACUAUACACCUACUACCUCA	0.00774 ± 0.0034
GGAGACCUAUCUAUAGAACCUACUACCUCA	0.0821 ± 0.013
GGAGACCUAUGUAUACAACCUACUACCUA	0.044 ± 0.0064
GGAGACGAUACUAUACUACGUACUACCUCA	0.0345 ± 0.004
GGAGACCUUAGUAUACAACCUACAACCUCA	0.0865 ± 0.013
GGAGACCUAACUAUUCAUCCUACUACCUCA	0.322 ± 0.043

Sequence	pre-steady-state target cleavage rate
GGAGACCUAUGAUAUGAACCUACAACCACA	< 0.0001
GGAGACCUAUGAAUACAUGCUACUACCUCA	0.00268 ± 0.0026
GGAGACCUUACUUACAACCUACUACCUCA	0.0198 ± 0.0056
GGAGACCUUUCUAUACAAGCUACUACCUCA	0.159 ± 0.012
GGAGACCUAUGAUUGACAACCUACUACCUCA	0.00768 ± 0.0032
GGAGACCUAUCUAAAGAACCUACUACCUCA	0.0183 ± 0.0054
GGAGACCUUACUUUACAACCUUCUACCUCA	0.00698 ± 0.0032
GGAGACCUAACUUUACAACGUACUACCUCA	0.00988 ± 0.0052
GGAGUGGAUACUAAAGAACCUACUACCUCA	0.167 ± 0.011
GGAGACCAUACAAAACAACCUACUACCUCA	0.0496 ± 0.014
GGAGACCUAUGAAUACAAGCUACUACCACA	0.0366 ± 0.0055
GGAGACCUAACUAUACAACCUACAUACCUCA	0.0941 ± 0.018
GGAGACGAUACAAUAGAACCUACUACCUCA	0.178 ± 0.014
GGAGACCUAUGAAUACAACCUACGACCUCA	0.0047 ± 0.0026
GGAGACCAUACUAUACAACCUACUACGCUCA	0.219 ± 0.028
GGAGACCUAUGAUAUCAACCUAUCUACCUCA	0.00534 ± 0.002
GGAGAGGAUUCUAUACAACCUACUACGUCA	0.0519 ± 0.0081
GGAGUGGAUACAAUACAACCUACAACCUCA	0.0772 ± 0.01
GGAGACCUAUGAAUACAUCCUUCUACCUCA	0.00365 ± 0.0022
GGAGACCUAUGAUAUGAACCUACUAUCUCA	< 0.0001
